Reference: PubChem BioAssay AID2501 (Southern Research Specialized Biocontainment Screening …, 2010)
Values joined by “and” are separate entries in the source; they are usually repeats but may differ in a detail not shown here. Identical values can stand only once. In all, about 2,200 compounds went through this assay and about 1,200 (55%) were called active. No cut-off is given here; in the data, nearly all actives have IC50 up to about 92 µM. So high a share suggests a set chosen from earlier hits. Some of the results follow.

Assay: counter assay for TAg ATPase ADP read-out – biochemical, ADP-Hunter, fluorescence, counter-screen (AID 2501);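 note: purified T antigen ATPase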;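 for inhibition: 0% = enzyme with vehicle and 100% = reference inhibitor wells; higher means more inhibition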
Conditions: series mostly up to 100 µM; inhibition: at the top concentration
In the case of `Cc1cccc(/C(N)=N/OC(=O)N2c3ccccc3Sc3ccccc32)c1`, the IC50 is reported as 79.6 µM (active). For `O=C(/C=C/c1ccc(O)c(O)c1)O[C@@H]1C[C@](O)(C(=O)O)C[C@@H](O)[C@H]1O`, the IC50 was 4.26 µM (active) and 8.41 µM (active). In the case of `COc1cc(OC)c(C2CC(=O)N3CN(C)CSC3=C2C#N)cc1OC` (stereo not given), the IC50 is reported as 83.4 µM (active). In the case of `CCOc1cc(/C=N/NC(=O)CSc2cccc3cccnc23)ccc1O`, the IC50 is reported as 3.48 µM (active). In the case of `COc1ccccc1CNC(=O)COC(=O)c1c(C)nn(-c2ccccc2)c1Cl`, the “inhibition” value is reported as -21.6% (inactive). For `COc1cc(N2C(=O)C=CC2=O)c(OC)cc1Cl`, the “inhibition” value was -17.9% (inactive). For `CCOc1ccc(/C=C(\C#N)C(=O)NC2CC2)c(OCC)c1`, the “inhibition” value was 2.06% (inactive). With `c1coc(-c2nnc3sc(Cc4cccs4)nn23)c1` the “inhibition” value was 6.69% (inactive). With `Cc1nn(CC(=O)Nc2ccc(N(C)C)cc2)c(C)c1[N+](=O)[O-]` the IC50 was 5.17 µM (active). For `COc1cccc(N2CC(=O)Nc3c(oc4nc(-c5ccccc5)cc(C)c34)C2=O)c1`, the “inhibition” value was -11.9% (inactive). With `COCCNC(=O)C(=O)Nc1ccc(Cl)cc1C` the “inhibition” value was -0.65% (inactive). With `CCN(CC)c1ccc(NC(=O)CCNC(=O)c2ccco2)cc1` the IC50 was 5.22 µM (active). In the case of `c1nc2sc3c(c2c2nnnn12)CCC3`, the “inhibition” value is reported as 19.6% (inactive). With `CCOc1ccc(CCNC(=O)c2cc(-c3ccccc3)c(N3CCOCC3)s2)cc1OCC` the “inhibition” value was 5.68% (inactive). With `Oc1ccc(-c2nc(-c3ccc(O)c(O)c3)cs2)cc1` the IC50 was 17.4 µM (active). In the case of `CCCn1c(=O)c2ccccc2n2c(=S)[nH]nc12`, the IC50 is reported as 3.07 µM (active). For `C=CS(=O)c1sc(Cl)c(N2CCOCC2)c1[N+](=O)[O-]` (stereo not given), the “inhibition” value was -0.59% (inactive). With `Nc1ccc(OCCCc2c(N)nc(N)nc2N)cc1` the IC50 was 6.58 µM (active). For `Nc1ccc2c(c1)-c1ccccc1S(=O)(=O)N2`, the IC50 was 2.89 µM (active). In the case of `Cc1nc2cc(-c3ccsc3-n3c(C)ccc3C)[nH]n2c(=O)c1Cl`, the “inhibition” value is reported as -94.4% (inactive). In the case of `CC(=O)c1ccc2c3c(cccc13)C(=O)N(c1c(C)nn(C)c1C)C2=O`, the “inhibition” value is reported as -5.47% (inactive). For `Cn1cccc1Cc1nnc(SCC(=O)NCC2CCCO2)n1C` (stereo not given), the “inhibition” value was 11.1% (inactive). In the case of `CC1=C(C#N)c2nc(N)c(C#N)c(C)c2/C1=C\c1ccc(OCC(=O)O)c(Cl)c1`, the IC50 is reported as 95.7 µM (active). With `C=CCN(c1ccc(C(=O)Nc2cccc([N+](=O)[O-])c2)cc1)S(C)(=O)=O` the “inhibition” value was -6.02% (inactive). With `Cc1cc(N)ccc1N=Nc1c(C)n(C)n(-c2ccccc2)c1=O` the IC50 was 8.16 µM (active). With `Cc1ccc(N(C=NC#N)CC(=O)N2CCN(c3ccccc3)CC2)cc1` the “inhibition” value was -3.12% (inactive). With `CS(=O)(=O)c1ccc(N)c(SSc2cc(S(C)(=O)=O)ccc2N)c1` the “inhibition” value was 23.8% (inactive). In the case of `Cn1c(=O)c2c([nH]c(=S)n2Cc2ccc(Cl)cc2)n(C)c1=O`, the IC50 is reported as 16 µM (active). In the case of `CCOC(=O)c1sc(N)nc1C(C)C`, the “inhibition” value is reported as 22.1% (inactive). With `COc1cc(/C=N/NC(=O)CCn2nc(C)cc2C)ccc1O` the IC50 was 6.73 µM (active). For `COc1cc(/C=N/NC(=O)CSc2ccccn2)ccc1O`, the IC50 was 4.11 µM (active). In the case of `CN1CCC/C1=C/C=C1\SC(=S)NC1=O`, the IC50 is reported as 7.5 µM (active). With `CC[C@H](C)/C=C/C1=CC2=C(Cl)C(=O)[C@@]3(C)OC(=O)C(C(=O)[C@H](C)[C@@H](C)O)=C3C2=CO1` the “inhibition” value was 21.5% (inactive). With `COc1cccc([C@H](O)Cn2cc(-c3ccc(CON=C(C)C)cc3)nn2)c1` the “inhibition” value was 16.7% (inactive). With `c1csc(CN2CCOCC2)c1` the “inhibition” value was -24.8% (inactive). In the case of `COc1cc(Cn2c(-c3ccc(O)c(OC)c3)nc3ccccc32)ccc1O`, the IC50 is reported as 0.9 µM (active). In the case of `Oc1ccc(-c2nc3cnccn3c2Nc2ccc3c(c2)OCCO3)cc1`, the IC50 is reported as 3.53 µM (active). For `O=[N+]([O-])c1cc(CN2CCCC2)c2cccnc2c1O`, the “inhibition” value was -20.7% (inactive). With `Oc1ccc(/C=N/Nc2nccnc2Cl)c(O)c1` the IC50 was 11.8 µM (active). For `O=C(OCC1O[C@@H](OC(=O)c2cc(O)c(O)c(O)c2)[C@@H](OC(=O)c2cc(O)c(O)c(O)c2)[C@@H](OC(=O)c2cc(O)c(O)c(O)c2)[C@@H]1OC(=O)c1cc(O)c(O)c(O)c1)c1cc(O)c(O)c(O)c1` (stereo not given in full), the “inhibition” value was 5.82% (inactive). For `CCc1ccc2nc3n[nH]c(N)c3cc2c1`, the IC50 was 5.76 µM (active). For `CCOC(=O)C1=C(C)N(c2ccccc2)C(=O)/C1=C\c1ccc(O)c(OC)c1`, the “inhibition” value was -43.5% (inactive). With `COc1ccc(N2CSC3=C(C#N)C(c4cc(OC)ccc4OC)CC(=O)N3C2)c(OC)c1` (stereo not given) the IC50 was 9.09 µM (active). For `FC(F)(F)C1CCCN(c2nsc3ccccc23)C1` (stereo not given), the “inhibition” value was 23.6% (inactive). For `COc1cccc(-n2c(SCc3cc(=O)oc4cc(O)c(O)cc34)nc3ccccc3c2=O)c1`, the IC50 was 49.8 µM (active). In the case of `Cc1ccc(NC(=O)CN2C(=O)N/C(=C/c3cc(C)n(-c4cccc(C(=O)O)c4)c3C)C2=O)cc1`, the “inhibition” value is reported as -2.73% (inactive). In the case of `COc1cc(/C=N/Nc2ccccn2)ccc1O`, the IC50 is reported as 8.27 µM (active). For `O=C(NCc1ccccc1)c1onc(CSc2ccc(F)cc2)c1C(=O)NCCCN1CCOCC1`, the “inhibition” value was 20.7% (inactive). In the case of `CC(=O)CC1OC(=O)C(Br)=C1NCc1ccccc1` (stereo not given), the “inhibition” value is reported as 6.4% (inactive). For `O=C(O)c1ccc(COc2ccccc2C=C2C(=O)c3ccccc3C2=O)cc1`, the “inhibition” value was 15.4% (inactive). For `O=C1OC(c2ccc(Cl)cc2)=N/C1=C\C=C\c1ccco1`, the “inhibition” value was 16.1% (inactive). In the case of `CCn1c(SCC(=O)c2ccc(O)c(O)c2)nnc1-c1ccc(C)cc1`, the IC50 is reported as 6.52 µM (active). With `CCN(CC)c1ccc(NC(=O)COC(=O)c2cccs2)cc1` the IC50 was 7.51 µM (active). In the case of `COc1cc(/C=N/N(C)C)cc(Br)c1O`, the IC50 is reported as 3.75 µM (active). In the case of `O=C(NCc1cccs1)Nc1cc(Cl)ccc1Cl`, the IC50 is reported as 91.1 µM (active). In the case of `CN(CCc1cn[nH]c1)Cc1nc(Cc2ccccc2F)no1`, the “inhibition” value is reported as -12.4% (inactive). With `CCS(=O)(=O)c1nc(S(=O)(=O)c2ccc(Cl)cc2)c(NCc2ccccn2)s1` the “inhibition” value was -28.7% (inactive). With `Cc1cccc(-n2c(O)c(C=Nc3ccc(O)cc3)c3ccccc3c2=O)n1` the IC50 was 3.7 µM (active). In the case of `Cc1cc2nc3ccc(N(C)C)cc3nc2cc1N`, the IC50 is reported as 90.6 µM (active). In the case of `COc1ccc(NC(=S)N/N=C/c2ccc(F)c(F)c2)cc1`, the IC50 is reported as 23.4 µM (active). In the case of `O=C(NCC1CCCO1)c1ccc2c(c1)N(Cc1ccc(F)cc1)CCS2` (stereo not given), the “inhibition” value is reported as 26.3% (inactive). In the case of `CC(=O)Oc1cc(O)c2c(=O)c(OC(C)=O)c(-c3ccc(OC(C)=O)c(OC(C)=O)c3)oc2c1`, the IC50 is reported as 16.6 µM (active). For `C/C(=N/NC(=O)Cc1c(C)[nH][nH]c1=O)c1ccc(O)cc1`, the IC50 was 9.47 µM (active). With `COc1cc(/C=N/n2nnnc2N)ccc1O` the IC50 was 2.77 µM (active). In the case of `CC(C)(C)NC(=O)COC(=O)c1cc(F)c(F)cc1Cl`, the “inhibition” value is reported as 0.35% (inactive). For `Cc1ccc2nc(-c3ccccn3)c(NC3CCCC3)n2c1`, the IC50 was 10.1 µM (active). In the case of `Cc1cc(C(F)(F)F)nc2c(Cl)c(C(C)(C)C)nn12`, the “inhibition” value is reported as -28.7% (inactive). In the case of `O=[N+]([O-])c1cc(Cc2ccccc2)cc(C=Nc2ccc(N3CCOCC3)cc2)c1O`, the IC50 is reported as 3.16 µM (active). For `CC(C)(C)c1ccc(C(=O)n2cnc3ccccc32)cc1`, the “inhibition” value was -13.8% (inactive). For `COC(=O)CCC(=O)OC1(C)C(=O)C=C2C=C3CCCN3C=C2C1=O` (stereo not given), the “inhibition” value was -95% (inactive). In the case of `COc1cc(/C=N/NC(=O)c2cccs2)ccc1O`, the IC50 is reported as 4.58 µM (active). For `CNC(=S)NNC(=O)c1cc(C(C)(C)C)nn1Cc1ccc(F)cc1`, the “inhibition” value was 26.2% [at 50 µM] (inactive). In the case of `O=C(O)CCNc1ccc(NCCC(=O)O)c2c1C(=O)c1ccccc1C2=O`, the IC50 is reported as 7.52 µM (active). For `COc1ccc(C(=O)CC(c2ccccc2)C2CCCCC2=O)cc1` (stereo not given), the “inhibition” value was -17.5% (inactive). With `Cc1cccc(C)c1NCC(=O)N1CCN(Cc2ccccc2)CC1` the “inhibition” value was -18.3% (inactive). With `CC(C)N1CN(c2ccccc2)C(=S)N(c2ccccc2)C1` the “inhibition” value was 13.2% (inactive). For `C(=N\Nc1nc2ccccc2[nH]1)/c1cccs1`, the IC50 was 7.86 µM (active). In the case of `CN(C)S(=O)(=O)c1cccc(-n2sc3ccccc3c2=O)c1`, the IC50 is reported as 8.98 µM (active). In the case of `Cc1nnc(SCc2ccccc2)n1CC1CCCO1` (stereo not given), the IC50 is reported as 70.8 µM (active). For `CC(Cc1ccc(O)c(O)c1)C(C)Cc1ccc(O)c(O)c1` (stereo not given), the IC50 was 22.3 µM (active). With `Cc1c(CC(=O)N2CCN(C(=O)C3COc4ccccc4O3)CC2)c(=O)oc2c(O)c(O)ccc12` (stereo not given) the IC50 was 5.3 µM (active). With `CN(C)c1ccc(NC(=O)CN2C(=O)CC(c3ccccc3)=Nc3ccccc32)cc1` the IC50 was 5.09 µM (active). In the case of `CN(C)c1ccc(Nc2cc(Cl)ncn2)cc1`, the IC50 is reported as 9.79 µM (active). With `COc1cc(/C=N/NC(=O)c2cc(C3CC3)[nH]n2)ccc1O` the IC50 was 3.26 µM (active). With `COc1ccc(N=c2scc(C)n2CCCN2CCCC2=O)cc1` the IC50 was 6.36 µM (active). In the case of `O=C1CC(c2ccco2)CC(O)=C1C=Nc1cc(Cl)cc(Cl)c1` (stereo not given), the “inhibition” value is reported as -12.2% (inactive). With `COc1ccc(-c2nnc(SC(C)C(=O)Nc3c(C)n(C)n(-c4ccccc4)c3=O)o2)cc1` (stereo not given) the “inhibition” value was 3.49% (inactive). For `CCOc1cc(/C=C2\SC(=O)N=C2N)ccc1O`, the IC50 was 4.18 µM (active). For `Cc1cccc(OCC(=O)NC(=S)NNC(=O)c2ccncc2)c1`, the “inhibition” value was 23.7% (inactive). For `O=C(Nn1cnnc1)C1Cc2ccccc2CN1S(=O)(=O)c1ccc(F)cc1` (stereo not given), the “inhibition” value was -21.5% (inactive). With `C=CCn1c(-c2ccc3ncccc3c2)n[nH]c1=S` the “inhibition” value was 22.6% (inactive). In the case of `CC(=O)c1ccc2c(c1)C1C=CCC1C(C(=O)O)N2` (stereo not given), the “inhibition” value is reported as -19.7% (inactive). In the case of `C[N+]1(CCCCSc2ccc(O)cc2)CCCCC1`, the IC50 is reported as 4.59 µM (active). For `COc1ccc(NCC(O)Cn2cnc3c2c(=O)n(C)c(=O)n3C)cc1` (stereo not given), the IC50 was 6.13 µM (active). With `Cc1ccc(NC(=O)CSc2nc3ccccc3c(=O)n2CCCC(=O)NCCCN2CCOCC2)cc1C` the “inhibition” value was 6.18% (inactive). For `COc1ccc(N2CSC3=C(C#N)C(c4ccc(OC)c(OC)c4)CC(=O)N3C2)c(OC)c1` (stereo not given), the IC50 was 24.8 µM (active). For `COc1ccc(-c2c(-c3ccc(O)cc3O)n[nH]c2C)cc1OC`, the IC50 was 13.2 µM (active). With `CCCNC(=O)NS(=O)(=O)c1ccc(Cl)cc1` the “inhibition” value was 14.3% (inactive). For `Cc1ccc(/C=c2\sc3nc(-c4ccco4)nn3c2=O)o1`, the “inhibition” value was 21.2% (inactive). With `CCCCn1c(-c2cccc3ccccc23)nc2cc3[nH]c(=O)c(C(C)C)nc3cc21` the “inhibition” value was -11% (inactive).
